Only some compounds are listed: those with a hit (about 14% of all), similar ones and a draw of the others.
Marburg entry inh = blocks Marburg virus binding to or entry into cells; 300,000 compounds, 1.8% hits; Potency, µM (titrated, usually from 37.8 µM), inactives show top-dose activity change, negative = inhibition, actives largely listed as inhibitors; Marburg virus pseudotyped entry inhibition, cell reporter; calls by dose curve; tested in HEK293 cells; also: potency is read from the fitted curve at half-maximal effect
HCMV inh = blocks human cytomegalovirus replication; HFF cells, HCMV-luciferase reporter, 72 h; hits give low values; activity change, negative = inhibition, % at 57.5 µM; 410,000 compounds, 4.5% hits; AID 1259415; in the data active = activity change below about -60%; inconclusive = no clear call, values can overlap the other calls; inactive = above about -39%
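HFF cells seeded 16 h at 37C, treated with compounds, infected with luciferase-reporter HCMV at MOI 1 PFU/cell; luciferase read at 72 h post infection, normalized to buffer-only and Salinomycin controls.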
Pf growth 96h = P. falciparum growth inhibition at 96 hours | P. falciparum luciferase reporter growth, 96 h | Potency, µM (top dose mostly 28.7 µM), for the others: at the highest dose activity change, negative = inhibition, most hits filed as inhibitors | 320,000 compounds, 6.9% hits | AID 504834; also: potency is read from the fitted curve at half-maximal effect
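P. falciparum expressing integrated firefly luciferase, in erythrocytes at 2% hematocrit, 0.05% parasitemia, incubated with compounds 96 h at 37 C, 5% CO2. Growth inhibition read as loss of luminescence; two-generation exposure targets delayed-death apicoplast inhibitors.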
HCV inh = inhibitors of hepatitis C virus infection | Huh7.5.1 HCVcc-Cre infection, luciferase reporter, 44 h | Potency, µM (highest dose often 41.8 µM), for inactives: at the top dose activity change, negative = inhibition, most hits filed as inhibitors | 340,000 compounds, 3.4% hits; also: potency is read from the fitted curve at half-maximal effect
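Luciferase read-out (15 sec integration) after a 15 min room-temperature substrate step quantifies HCVcc-Cre infection. Cells, 1,000 per well, had compound added 4 h post-plating, then virus at ~0.5 moi, and were cultured 44 h.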
Pf growth 48h = inhibits P. falciparum growth in the first generation, 48 h; 310,000 compounds, 5.9% hits; Potency, µM (series often up to 28.7 µM), for inactives: at the top dose activity change, negative = inhibition, usual class: inhibitors; AID 504832; P. falciparum luciferase growth in erythrocytes, 48 h; also: potency is read from the fitted curve at half-maximal effect
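Here the parasites carry a stable luciferase gene and grow inside erythrocytes in Albumax-based RPMI medium with compound for one erythrocytic cycle. Activity is scored as loss of luminescent signal.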
Lassa entry inh = inhibitors of Lassa virus binding or cell entry | 300,000 compounds, 1.2% hits | Lassa virus pseudotype entry inhibition, cell reporter | Potency, µM (series often up to 37.9 µM), without a hit: top-dose activity change, negative = inhibition, hits mostly inhibitors | AID 540256; calls by dose curve; tested in HEK293 cells; also: potency is read from the fitted curve at half-maximal effect; nearly all actives have a fitted effect of over 50% in size
Starred values were filed as active, the others as inactive; ? = inconclusive; nt = no result shown; ! = repeats disagree; [ ] = remark or other dose. Unless noted, calls follow the shape of the dose curve; as a rule, active = well fitted inhibition curve with a large enough effect; inconclusive = small, poorly fitted or top-dose-only effect, or another doubt; inactive = no such curve, though single readings can be large or run the other way. % is scaled to controls: 0 for no effect and ±100 for the full control effect.

SMILES	Marburg entry inh	HCMV inh	Pf growth 96h	HCV inh	Pf growth 48h	Lassa entry inh
CCOc1ccc(N(CC(=O)NC2CCCCC2)C(=O)CSc2nnc(COc3ccccc3)o2)cc1	-9.1%[46.1 µM]	27.4	?	?	?	-5.2%
CN(C)S(=O)(=O)c1ccc(N2CCCC2)c(C(=O)Nc2ccc(F)cc2F)c1	-9.2%	-27.6	?	12.0%	?	2.8%[46.1 µM]
O=C(c1ccc(S(=O)(=O)N2CCCCC2)cc1)N1CCN(Cc2ccc3c(c2)OCO3)CC1	?	-19.1	?	?	?	-15.0%
COCCNC(=O)CN(C)S(=O)(=O)c1ccc(Br)cc1	?	23.8	?	5.4%	-0.3%	-8.4%
CCSc1ccc([C@@H]2[C@@H]3C(=O)N(CC)C(=O)[C@@H]3[C@]3(C(=O)OC)CCCN23)cc1	nt	33.3	?	-19.7%	10.4µM*	nt
CCC(C)Sc1ccc([C@H]2N[C@@](Cc3ccccc3)(C(=O)OC)[C@H]3C(=O)N(CC)C(=O)[C@@H]23)cc1 (stereo partly drawn)	nt	25.3	1.65µM*	?	3.29µM*	nt
Clc1ccc(CN2CCSCC2)c(Cl)c1	10.2%	0.5	2.2%	-7.6%	5.7%	5.6%
CCOc1cc(C(=O)Nc2ccc3c(c2)OCO3)ccc1OC(F)F	0.5%	?	9.28µM*	?	45.9%	-30.7%
CCN(Cc1cccs1)C(=O)CN1CCN(S(=O)(=O)c2ccc3c(c2)OCCCO3)CC1	-19.1%	-18.2	?	-22.4%	-5.2%	?
Cc1ccccc1S(=O)(=O)N1CCN(C)CC1	9.4%	34.4	?	9.6%	3.7%	-4.2%
O=C(Nc1nnc(CC2=CCCCC2)s1)c1cccs1	18.9%[46.1 µM]	68.0	nt	-7.8%	58.8%	26.7%
O=C(N/N=C/c1cc(Br)cc(Br)c1O)c1ccncc1	?	-21.9	15.7%	?	9.28µM*	?
O=C(CN(c1ccc(Br)cc1)S(=O)(=O)c1ccc(Cl)c([N+](=O)[O-])c1)NCC1CCCO1 (stereo not drawn)	?	0.0	nt	?	nt	?
COc1ccc(NC(=O)C(NC(=O)OC(C)(C)C)C(C)OCc2ccccc2)cc1 (stereo not drawn)	-0.3%	-6.5	1.65µM*	12.0%	0.5%	-12.0%
COc1cc(OC)cc(-c2c(-c3cccs3)c3cc(-c4cnc(N)nc4)ccc3n2C)c1	nt	-21.6	nt	?	nt	nt
N#C/C(=C\c1c(N2CCN(c3ccccc3)CC2)nc2ccccn2c1=O)S(=O)(=O)c1ccccc1	27.0%[46.1 µM]	-18.0	?	9.6%	-5.1%	10.7%[46.1 µM]
CCCc1cc(=O)oc2cc(C)cc(OC(C)C(=O)NCc3ccncc3)c12 (stereo not drawn)	nt	22.7	2.94µM*	?	3.29µM*	nt
COc1ccccc1N1CCN(C(=O)c2ccc3[nH]c4c(c3c2)CC(C)CC4)CC1 (stereo not drawn)	?	18.6	-82.9%	11.2µM*	?	?
CCCC(C(=O)NCc1ccco1)N(C(=O)CNS(=O)(=O)c1ccc(Cl)cc1)C1CCCC1 (stereo not drawn)	-26.7%	4.0	14.1%	23.4%	11.7µM*	?
O=C(/C=C/c1ccc(Br)cc1)NCc1cccs1	32.9%	-61.0*	-2.8%	7.2%	75.0%	2.59µM*
CCOC(=O)c1c(C)[nH]c(C)c1S(=O)(=O)N1CCCC(C(=O)Nc2ccc(F)cc2F)C1 (stereo not drawn)	nt	-1.7	nt	nt	nt	10.7%[46.1 µM]
CCN1C(=O)[C@H]2[C@@H](c3ccc(-c4ccccc4)cc3)N[C@@](C)(C(=O)OC)[C@H]2C1=O	nt	12.8	?	16.7%	9.28µM*	nt
Cc1ccc(-c2csc(N3CCN(CCCn4c(C(F)(F)F)nc5ccccc54)CC3)n2)cc1	nt	?	?	4.6%	?	nt
COc1ccc(NC(=O)COc2ccc(N(C)S(=O)(=O)c3ccc(Cl)cc3)cc2)cc1	nt	-14.7	?	11.2µM*	11.7µM*	nt
COc1ccc(NC(=O)CN(C)C(=O)c2oc3ccccc3c2C)cc1	nt	-11.0	3.7µM*	-26.1%	?	nt
CN1N=C2c3ccccc3CCC2C1c1ccc(Cl)cc1 (stereo not drawn)	?	126.0	1.47µM*	10.5%	?	?
O=C1NC(=S)N/C1=C\c1cccnc1	nt	?	-5.7%	18.2%	54.9%	nt
O=C(Cc1c(Cl)cccc1Cl)OCC(=O)N1CCc2ccccc2C1	30.0%	-101.3*	?	34.8%	5.1%	25.5%
